This note sets out measurements from PubChem BioAssay (EPA / NIEHS).

By AC50 is commonly meant the concentration at which the activity in the assay is half-maximal.

Assay [1] has as its target Hepatocyte nuclear factor 3-beta (Homo sapiens) (UniProt Q9Y261). Kind of assay: ATG_FoxA2_CIS: Attagene CIS-FACTORIAL HepG2 Assay for human Forkhead box A2 (FOXA2) (AID 2282942). Particulars: HepG2 cis-reporter transcription factor activity, 24 h; actives raise or lower the signal. The procedure, abridged: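 Endogenous transcription factor activity was read in HepG2 cells carrying transiently transfected cis-promoter reporter units. After 24 h dosing, reporter mRNA was quantified by RT-PCR and capillary electrophoresis, and values fitted bidirectionally versus DMSO.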

Assay [2] deals with Heat shock factor protein 1 (Homo sapiens) (UniProt Q00613). Put plainly: ATG_HSE_CIS: Attagene CIS-FACTORIAL HepG2 Assay for human Heat Shock Transcription Factor 1 (HSE) (AID 2282953). Conditions: HepG2 HSE cis-reporter, Attagene RNA transcription; actives raise or lower the signal. The procedure, abridged: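 HepG2 cells transfected with cis-promoter reporter units sensing endogenous transcription factor activity; reporter mRNA quantified 24 h post-dose by RT-PCR and capillary electrophoresis of 6-FAM-labelled products. Bidirectional fitting against DMSO.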

Assay [3] in a line: ATG_RORE_CIS: Attagene CIS-FACTORIAL HepG2 Assay for human RAR-related Orphan Receptor Element (RORE) (AID 2282959). Particulars: HepG2 Attagene cis-factorial RORE reporter, mRNA; actives raise or lower the signal. The procedure, abridged: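 Cells were HepG2 carrying transfected cis-regulated reporter constructs, dosed for 24 hours. Total RNA was reverse-transcribed and reporter cDNA amplified, fluorescently labeled and sized by capillary electrophoresis. Activity was fitted bidirectionally relative to DMSO.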

Assay [4] is described as follows: ATG_Sox_CIS: Attagene CIS-FACTORIAL HepG2 Assay for human SRY-box transcription factor (SOX) (AID 2282960). Conditions: HepG2 Attagene cis-factorial SOX reporter, mRNA; actives raise or lower the signal. The essentials: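 Transient MRTU transfection of HepG2; 24 h compound incubation; TriZol RNA, oligo(dT) RT, PCR, 6-FAM primer extension, HpaI cut, CE. Bidirectional fit, DMSO = baseline.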

Assay [5] has as its target Transcription factor Sp1 (Homo sapiens) (UniProt P08047). Put plainly: ATG_Sp1_CIS: Attagene CIS-FACTORIAL HepG2 Assay for human Specificity Protein 1 (Sp1) (AID 2282961). Conditions: HepG2 Sp1 cis-reporter transcription, actives raise or lower the signal. The essentials:
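Endogenous Sp1 activity was gauged in human liver HepG2 cells bearing transfected reporter units under a cis-regulating promoter. After 24 h dosing, reporter mRNA was quantified by RT-PCR with capillary electrophoresis, and activity fitted bidirectionally versus DMSO.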

Assay [6] is described as follows: ATG_SREBP_CIS: Attagene CIS-FACTORIAL HepG2 Assay for human Sterol Regulatory Element Binding (SREBP) (AID 2282962). Conditions: HepG2 Attagene cis-factorial SREBP reporter, mRNA; actives raise or lower the signal. The essentials:
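In this cis-format assay, HepG2 liver cells express reporters controlled by promoter elements responsive to native transcription factors. Exposure lasts 24 h; reporter mRNA fluorescence from capillary electrophoresis gives the signal, fitted bidirectionally against DMSO.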

For assay [7], the target named is Signal transducer and activator of transcription 3 (Homo sapiens) (UniProt P40763). Put plainly: ATG_STAT3_CIS: Attagene CIS-FACTORIAL HepG2 Assay for human Signal Transducer and Activator of Transcription 3 (STAT3) (AID 2282963). Particulars: HepG2, Attagene cis-factorial STAT3 reporter transcription; actives raise or lower the signal. The procedure, abridged: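 Readout: fluorescent reporter mRNA fragments resolved by capillary electrophoresis. Setup: HepG2 transfected with MRTUs reporting endogenous transcription-factor activity, dosed 24 h. Gain or loss of signal fitted bidirectionally against DMSO control.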

Assay [8] is described as follows: ATG_TA_CIS: Attagene CIS-FACTORIAL HepG2 Assay for human TA Basal Promoter (AID 2282964). Particulars: HepG2 Attagene CIS-factorial TA basal promoter reporter; actives raise or lower the signal. The procedure, abridged: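 HepG2 cells transiently transfected with multiple reporter units under cis promoter elements, reporting endogenous transcription factor activity; this endpoint tracks the TA basal promoter as background control. Reporter mRNA after 24 h dosing measured by RT-PCR/capillary electrophoresis; bidirectional fits versus DMSO.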

Assay [9] is described as follows: ATG_TCF_b_cat_CIS: Attagene CIS-FACTORIAL HepG2 Assay for human T-Cell-Factor with beta-catenin (TCF/b-cat) (AID 2282965). Conditions: HepG2 TCF/beta-catenin cis-reporter transcription, actives raise or lower the signal. The essentials: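 HepG2 cells transiently transfected with cis-promoter-driven multiplexed reporter units; reporter mRNA measured 24 h after dosing by RT-PCR, FAM labelling, HpaI digestion and capillary electrophoresis. Bidirectional fitting relative to DMSO baseline.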

Assay [10] in a line: ATG_TAL_CIS: Attagene CIS-FACTORIAL HepG2 Assay for human TAL Basal Promoter (AID 2282966).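 Further: background control endpoint measuring basal TAL promoter reporter mRNA not a specific factor.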 Particulars: HepG2 Attagene cis-factorial TAL promoter reporter; actives raise or lower the signal. The essentials:
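Human hepatoma HepG2 cells, transfected with promoter-regulated reporter units, were treated 24 h. Reporter transcript levels, measured through RT-PCR and capillary electrophoresis, were fitted for gain or loss relative to DMSO.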

Assay [11] can be described thus: ATG_VDRE_CIS: Attagene CIS-FACTORIAL HepG2 Assay for human Vitamin D Receptor Element (VDRE) (AID 2282968). Conditions: HepG2 VDRE cis-reporter transcription, actives raise or lower the signal. The essentials: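 Transient MRTU transfection of HepG2, 24 h compound exposure. Readout: reporter transcripts via RT-PCR and capillary electrophoresis, fluorescence. Bidirectional fit vs DMSO.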

The target of assay [12] is Transcriptional activator Myb (Homo sapiens) (UniProt P10242). Put plainly: ATG_Myb_CIS: Attagene CIS-FACTORIAL HepG2 Assay for human Myeloblastosis (Myb) Proto-Oncogene Transcription Factor (AID 2282986). Conditions: HepG2 Attagene CIS-FACTORIAL Myb reporter transcription; actives raise or lower the signal. The essentials:
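Steps: transfect HepG2 with cis-regulated reporter units; dose with chemical for 24 h; isolate RNA, reverse-transcribe, PCR-amplify and FAM-label reporter sequences; digest with HpaI; resolve by capillary electrophoresis. Activity fitted in both directions relative to DMSO.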

The target in assay [13] is Nuclear respiratory factor 1 (Homo sapiens) (UniProt Q16656). Kind of assay: ATG_NRF1_CIS: Attagene CIS-FACTORIAL HepG2 Assay for human Nuclear Respiratory Factor 1 (NRF1) Orphan Gene (AID 2282987). Conditions: HepG2 NRF1 cis-element reporter, Attagene multiplex; actives raise or lower the signal. The procedure, abridged: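 Fluorescence intensity of labelled reporter cDNA fragments, resolved by capillary electrophoresis, served as readout for NRF1 cis-element activity. Transiently transfected HepG2 cells were dosed for 24 hours; activity in either direction was fitted against DMSO negative control.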

A short description of assay [14]: ATG_NFI_CIS: Attagene CIS-FACTORIAL HepG2 Assay for human Nuclear Factor I (NFI) (AID 2282989). Conditions: HepG2 cis-regulatory reporter, NFI response element transcription; actives raise or lower the signal. The essentials: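 Endogenous TF activity in HepG2 cells transiently transfected with cis-element-driven multiplexed reporter units, read 24 h after dosing. Reporter mRNA quantified by RT-PCR, 6-FAM labelling, HpaI digestion and capillary electrophoresis; bidirectional fit versus DMSO.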

Assay [15] addresses Myc proto-oncogene protein (Homo sapiens) (UniProt P01106). Put plainly: ATG_Myc_CIS: Attagene CIS-FACTORIAL HepG2 Assay for human Myelocytomatosis (Myc) Proto-Oncogene Transcription Factor (AID 2282990). Particulars: HepG2, Attagene cis-reporter transcription factor activity; actives raise or lower the signal. The procedure, abridged:
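Transiently transfected HepG2 cells bearing cis-promoter reporter units for endogenous transcription factors; 24 h exposure. Reporter mRNA measured by RT-PCR, 6-FAM primer extension, HpaI cut and capillary electrophoresis; bidirectional fit relative to DMSO.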

Assay [16] is described as follows: ATG_NRF2_ARE_CIS: Attagene CIS-FACTORIAL HepG2 Assay for human Nuclear Factor Erythroid 2 Related Factor 2 (NFR2) response to Antioxidant Response Elements (ARE) (AID 2282992). Particulars: HepG2 Attagene ARE/NRF2 reporter, transcription factor activity; actives raise or lower the signal. The essentials: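 Using transiently transfected HepG2 cells exposed for 24 h, reporter mRNA levels were determined by RT-PCR with fluorescent primer extension and capillary electrophoresis, analysed for gain or loss of signal against DMSO.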

Assay [17] is described as follows: ATG_Oct_MLP_CIS: Attagene CIS-FACTORIAL HepG2 Assay for human Octamer-Binding Transcription Factor (Oct) (AID 2282993). Particulars: HepG2 Attagene cis-factorial Oct reporter, mRNA; actives raise or lower the signal. The procedure, abridged: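 HepG2 cells transiently transfected with cis-element-driven reporter transcription units (endogenous TF activity); 24 h compound exposure. Reporter mRNA quantified by RT-PCR, 6-FAM labelling, HpaI digestion and capillary electrophoresis; bidirectional fit versus DMSO baseline.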

Assay [18] has as its target Cellular tumor antigen p53 (Homo sapiens) (UniProt P04637). Put plainly: ATG_p53_CIS: Attagene CIS-FACTORIAL HepG2 Assay for human p53 Transcription Factor (AID 2282994). Particulars: HepG2 p53 cis-element reporter, Attagene mRNA; actives raise or lower the signal. The essentials:
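In HepG2 cells, reporter transcription units under cis-regulatory promoters were transiently introduced. Following 24 h treatment, RNA was processed to labelled, digested cDNA fragments read by capillary electrophoresis; fitting was bidirectional versus DMSO.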

For assay [19], the target named is Nuclear receptor subfamily 1 group I member 2 (Homo sapiens) (UniProt O75469). Put plainly: ATG_PXR_TRANS: Attagene TRANS-FACTORIAL HepG2 Assay for human Pregnane X Receptor (PXR) (AID 2283008; active means hit-call score of the fitted dose curve at least 0.9, where 1 is the maximum). The procedure, abridged: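 Multiplexed TRANS reporter panel in HepG2; this component tracks PXR-Gal4-driven reporter mRNA after 24 h dosing, measured by RT-PCR with capillary electrophoresis fluorescence, fitted against DMSO.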

A short description of assay [20]: ATG_XTT_Cytotoxicity: Cytotoxicity Assessment in the Attagene TRANS-FACTORIAL HepG2 Assay (AID 2283584; active means hit-call score of the fitted dose curve at least 0.9, where 1 is the maximum). The procedure, abridged:
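24 h chemical exposure of reporter-transfected HepG2; XTT signal loss vs DMSO indicates cytotoxicity.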

Each structure is given as a SMILES string. Inconclusive results are not listed. Calls of active or inactive are those of the source. How the source made its calls, unless noted: active means hit-call score of the fitted dose curve at least 0.9, where 1 is the maximum; inactive means score below 0.9.

Chain of Myc proto-oncogene protein (Homo sapiens) (P01106 whole entry, looked up): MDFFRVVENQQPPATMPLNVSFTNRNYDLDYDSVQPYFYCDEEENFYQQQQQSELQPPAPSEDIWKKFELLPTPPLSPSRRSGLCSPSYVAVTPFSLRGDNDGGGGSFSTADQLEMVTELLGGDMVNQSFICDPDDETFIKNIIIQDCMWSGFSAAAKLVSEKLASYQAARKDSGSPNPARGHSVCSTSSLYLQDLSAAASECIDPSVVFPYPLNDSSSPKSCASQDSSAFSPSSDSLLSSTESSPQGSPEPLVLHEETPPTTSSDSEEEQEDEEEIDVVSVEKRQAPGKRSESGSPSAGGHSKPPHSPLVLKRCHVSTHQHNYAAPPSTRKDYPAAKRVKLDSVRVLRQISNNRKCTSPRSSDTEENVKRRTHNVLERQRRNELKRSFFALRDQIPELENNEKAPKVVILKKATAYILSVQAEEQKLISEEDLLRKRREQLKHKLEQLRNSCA
Chain of Hepatocyte nuclear factor 3-beta (Homo sapiens) (Q9Y261 whole entry, looked up): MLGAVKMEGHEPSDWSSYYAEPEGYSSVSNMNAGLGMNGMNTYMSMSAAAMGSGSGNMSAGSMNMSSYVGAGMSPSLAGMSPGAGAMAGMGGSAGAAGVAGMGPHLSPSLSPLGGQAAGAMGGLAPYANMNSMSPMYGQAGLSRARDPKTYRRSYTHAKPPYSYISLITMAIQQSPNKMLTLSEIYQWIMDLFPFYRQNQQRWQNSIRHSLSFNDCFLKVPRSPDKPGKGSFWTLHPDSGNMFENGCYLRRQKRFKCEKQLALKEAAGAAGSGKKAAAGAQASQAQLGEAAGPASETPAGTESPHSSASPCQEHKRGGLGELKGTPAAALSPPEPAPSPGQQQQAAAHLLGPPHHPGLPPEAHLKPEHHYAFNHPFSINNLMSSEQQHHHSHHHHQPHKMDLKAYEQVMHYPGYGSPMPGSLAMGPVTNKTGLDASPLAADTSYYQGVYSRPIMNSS
Chain of Nuclear receptor subfamily 1 group I member 2 (Homo sapiens) (O75469 whole entry, looked up, the tested form may be a part): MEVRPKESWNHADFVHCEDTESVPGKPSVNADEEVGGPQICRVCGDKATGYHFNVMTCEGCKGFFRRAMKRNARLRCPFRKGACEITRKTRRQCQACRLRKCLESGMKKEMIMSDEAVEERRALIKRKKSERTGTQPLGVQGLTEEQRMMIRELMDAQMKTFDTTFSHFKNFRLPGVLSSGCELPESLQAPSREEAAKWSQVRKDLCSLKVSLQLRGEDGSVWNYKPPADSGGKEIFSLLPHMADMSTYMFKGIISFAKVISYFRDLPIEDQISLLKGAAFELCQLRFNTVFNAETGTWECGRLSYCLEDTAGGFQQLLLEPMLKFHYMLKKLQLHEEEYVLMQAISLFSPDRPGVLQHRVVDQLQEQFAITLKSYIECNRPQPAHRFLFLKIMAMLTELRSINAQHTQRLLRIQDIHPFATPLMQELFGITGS
Chain of Signal transducer and activator of transcription 3 (Homo sapiens) (P40763 whole entry, looked up, the tested form may be a part): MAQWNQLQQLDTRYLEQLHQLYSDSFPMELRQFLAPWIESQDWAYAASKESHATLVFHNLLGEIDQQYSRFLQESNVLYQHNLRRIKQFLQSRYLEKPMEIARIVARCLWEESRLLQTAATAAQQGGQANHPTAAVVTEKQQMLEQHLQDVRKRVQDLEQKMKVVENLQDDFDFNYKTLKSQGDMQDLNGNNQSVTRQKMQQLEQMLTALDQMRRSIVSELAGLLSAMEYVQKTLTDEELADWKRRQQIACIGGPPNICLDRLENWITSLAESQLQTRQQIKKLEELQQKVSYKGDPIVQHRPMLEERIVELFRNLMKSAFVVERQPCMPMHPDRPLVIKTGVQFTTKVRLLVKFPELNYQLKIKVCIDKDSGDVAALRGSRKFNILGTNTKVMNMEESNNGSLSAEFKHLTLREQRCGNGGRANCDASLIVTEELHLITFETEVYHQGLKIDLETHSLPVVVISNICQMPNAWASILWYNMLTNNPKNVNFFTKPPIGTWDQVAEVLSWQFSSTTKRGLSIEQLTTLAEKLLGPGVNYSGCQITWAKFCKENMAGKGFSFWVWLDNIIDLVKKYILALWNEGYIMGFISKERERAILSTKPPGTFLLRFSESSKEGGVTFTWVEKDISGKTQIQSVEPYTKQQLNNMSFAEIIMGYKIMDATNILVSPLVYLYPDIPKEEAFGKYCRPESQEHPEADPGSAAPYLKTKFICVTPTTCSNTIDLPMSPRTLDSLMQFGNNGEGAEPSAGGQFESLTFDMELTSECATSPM
Chain of Heat shock factor protein 1 (Homo sapiens) (Q00613 whole entry, looked up): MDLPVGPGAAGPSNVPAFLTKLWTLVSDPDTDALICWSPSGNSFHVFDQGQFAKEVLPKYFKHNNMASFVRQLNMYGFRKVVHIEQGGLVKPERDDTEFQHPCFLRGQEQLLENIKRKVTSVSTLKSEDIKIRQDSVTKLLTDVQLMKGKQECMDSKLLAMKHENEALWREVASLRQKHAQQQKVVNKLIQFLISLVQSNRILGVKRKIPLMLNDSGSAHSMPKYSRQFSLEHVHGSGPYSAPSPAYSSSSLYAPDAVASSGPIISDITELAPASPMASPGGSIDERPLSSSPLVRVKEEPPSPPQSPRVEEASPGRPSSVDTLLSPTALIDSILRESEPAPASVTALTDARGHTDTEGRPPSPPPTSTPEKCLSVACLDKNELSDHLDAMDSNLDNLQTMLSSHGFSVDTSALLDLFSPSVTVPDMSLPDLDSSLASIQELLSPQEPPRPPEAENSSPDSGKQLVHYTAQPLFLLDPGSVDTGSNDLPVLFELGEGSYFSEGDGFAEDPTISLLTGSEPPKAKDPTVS
Chain of Transcription factor Sp1 (Homo sapiens) (P08047 whole entry, looked up): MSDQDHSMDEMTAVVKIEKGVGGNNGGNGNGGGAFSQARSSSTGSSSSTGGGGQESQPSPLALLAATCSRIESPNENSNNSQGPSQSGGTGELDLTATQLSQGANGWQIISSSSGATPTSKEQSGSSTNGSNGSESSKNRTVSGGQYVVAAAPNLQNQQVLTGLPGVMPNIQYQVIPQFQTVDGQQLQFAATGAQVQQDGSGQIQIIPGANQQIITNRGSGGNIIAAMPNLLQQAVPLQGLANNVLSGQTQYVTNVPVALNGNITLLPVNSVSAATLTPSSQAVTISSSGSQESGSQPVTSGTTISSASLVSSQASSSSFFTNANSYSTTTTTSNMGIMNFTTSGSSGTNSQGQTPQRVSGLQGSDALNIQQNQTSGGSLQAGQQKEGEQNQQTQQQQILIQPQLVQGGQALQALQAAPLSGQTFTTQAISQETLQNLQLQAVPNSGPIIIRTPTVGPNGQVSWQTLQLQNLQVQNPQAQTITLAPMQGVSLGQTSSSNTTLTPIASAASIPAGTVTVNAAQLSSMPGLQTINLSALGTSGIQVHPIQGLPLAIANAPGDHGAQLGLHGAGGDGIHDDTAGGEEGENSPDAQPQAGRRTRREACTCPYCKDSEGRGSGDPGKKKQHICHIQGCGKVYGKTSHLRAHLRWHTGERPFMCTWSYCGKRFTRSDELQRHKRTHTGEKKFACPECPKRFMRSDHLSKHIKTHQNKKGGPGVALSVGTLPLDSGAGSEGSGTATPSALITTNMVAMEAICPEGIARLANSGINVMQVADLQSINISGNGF
Chain of Transcriptional activator Myb (Homo sapiens) (P10242 whole entry, looked up): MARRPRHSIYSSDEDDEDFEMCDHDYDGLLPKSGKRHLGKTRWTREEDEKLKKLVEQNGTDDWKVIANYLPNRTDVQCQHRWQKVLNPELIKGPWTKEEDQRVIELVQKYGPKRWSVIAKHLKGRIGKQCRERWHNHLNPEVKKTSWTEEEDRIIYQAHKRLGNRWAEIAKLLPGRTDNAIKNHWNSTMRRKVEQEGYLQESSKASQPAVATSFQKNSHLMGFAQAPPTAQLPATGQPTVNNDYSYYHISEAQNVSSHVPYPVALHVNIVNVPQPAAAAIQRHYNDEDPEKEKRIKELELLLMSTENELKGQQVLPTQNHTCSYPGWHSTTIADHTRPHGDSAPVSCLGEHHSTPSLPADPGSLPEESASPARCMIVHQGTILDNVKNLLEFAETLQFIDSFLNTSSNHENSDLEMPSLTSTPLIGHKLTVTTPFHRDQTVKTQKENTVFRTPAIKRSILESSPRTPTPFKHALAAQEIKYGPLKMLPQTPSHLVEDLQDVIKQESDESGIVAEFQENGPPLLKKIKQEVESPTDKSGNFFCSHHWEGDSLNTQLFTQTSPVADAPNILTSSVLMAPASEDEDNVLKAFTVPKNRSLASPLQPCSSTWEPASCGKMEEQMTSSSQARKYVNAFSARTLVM
Chain of Nuclear respiratory factor 1 (Homo sapiens) (Q16656 whole entry, looked up, the tested form may be a part): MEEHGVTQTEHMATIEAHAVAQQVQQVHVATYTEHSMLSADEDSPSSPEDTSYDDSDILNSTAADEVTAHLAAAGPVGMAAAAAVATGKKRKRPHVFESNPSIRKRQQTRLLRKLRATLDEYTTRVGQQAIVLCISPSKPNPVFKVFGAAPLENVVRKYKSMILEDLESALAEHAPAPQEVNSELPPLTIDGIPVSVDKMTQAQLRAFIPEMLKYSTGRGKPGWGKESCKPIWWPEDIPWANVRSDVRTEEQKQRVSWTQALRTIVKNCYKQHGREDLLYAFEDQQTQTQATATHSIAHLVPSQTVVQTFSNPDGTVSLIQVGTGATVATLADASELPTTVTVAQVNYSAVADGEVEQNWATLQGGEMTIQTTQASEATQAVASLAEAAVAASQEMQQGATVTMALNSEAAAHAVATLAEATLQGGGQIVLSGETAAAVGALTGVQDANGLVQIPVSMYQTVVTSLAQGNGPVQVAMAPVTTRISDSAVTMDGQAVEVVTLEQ
Chain of Cellular tumor antigen p53 (Homo sapiens) (P04637 whole entry, looked up, the tested form may be a part): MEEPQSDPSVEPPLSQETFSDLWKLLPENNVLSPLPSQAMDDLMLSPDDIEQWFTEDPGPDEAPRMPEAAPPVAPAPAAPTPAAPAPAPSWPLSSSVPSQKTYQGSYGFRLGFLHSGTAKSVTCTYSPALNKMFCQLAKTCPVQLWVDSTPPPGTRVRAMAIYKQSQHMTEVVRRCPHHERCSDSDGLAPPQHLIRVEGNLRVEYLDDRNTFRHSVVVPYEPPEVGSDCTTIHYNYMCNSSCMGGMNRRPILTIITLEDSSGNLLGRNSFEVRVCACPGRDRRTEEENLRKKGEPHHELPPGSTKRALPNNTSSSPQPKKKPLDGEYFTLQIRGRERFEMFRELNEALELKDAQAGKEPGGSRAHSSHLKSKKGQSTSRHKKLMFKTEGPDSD

Regarding `NC(N)=Nc1nc(CSCCC(N)=NS(N)(=O)=O)cs1`, the call in [1], in assay [2], in [3], in [4], in assay [5] and in assay [6] was inactive. In addition, the result in assay [7], in assay [8], in [9], in assay [10], in assay [11] and in assay [12] was inactive. In addition, the result in assay [13], in assay [14], in [15], in [16], in assay [17] and in assay [18] was inactive. The call in [19] and in assay [20] was inactive.
Take `O=C(O)c1nc(Cl)c(Cl)c(Cl)c1Cl`: the result in [1], in assay [2], in [3], in [4], in assay [5] and in assay [6] was inactive. Moreover, the compound was classed as inactive in [7], in [8], in assay [9], in assay [10], in assay [11] and in assay [12]. Further, the call in [13], in assay [14], in [15], in [17] and in assay [19] was inactive. Moreover, the AC50 in assay [16] is 15.3 µM (active).
In the case of `CNC[C@H](O)[C@@H](O)[C@H](O)[C@H](O)CO`, the compound was classed as inactive in assay [1], in [2], in assay [3], in [4], in assay [5] and in assay [6]. Besides, the result in assay [7], in assay [8], in assay [9], in assay [10], in assay [11] and in [12] was inactive. For the same compound, the outcome in assay [13], in assay [14], in assay [15], in assay [16], in assay [17] and in assay [18] was inactive. Also, the result in [20] was inactive.
For the compound `CCCCCCC1CCC(=O)O1` (centres undefined), the compound was classed as inactive in [1], in assay [2], in assay [3], in assay [4], in assay [5] and in [6]. For the same compound, the call in assay [7], in assay [8], in [9], in assay [10], in assay [11] and in assay [12] was inactive. Also, the call in [13], in [14], in assay [15], in assay [16], in [17] and in [18] was inactive. Besides, the outcome in assay [19] and in [20] was inactive.
Take `C=CC(C)(CCC=C(C)C)OC(=O)c1ccccc1` (centres undefined): the call in [1], in [2], in assay [3], in assay [4], in assay [5] and in [6] was inactive. Also, the compound was classed as inactive in assay [7], in assay [8], in [9], in assay [10], in assay [12] and in assay [13]. In addition, the result in [14], in [17], in [18] and in assay [20] was inactive. Moreover, the AC50 is 131 µM (active) in assay [15], 98 µM (active) in [16] and 8.68 µM (active) in assay [19].
For the compound `O=C(c1ccccc1)c1ccccc1O`, the result in assay [1], in [2], in assay [3], in assay [4], in assay [5] and in assay [6] was inactive. Further, the result in assay [8], in assay [10], in [11], in assay [12], in [13] and in assay [16] was inactive. Besides, the compound was called inactive in [17] and in assay [20]. Besides, the AC50 was 154 µM (active) in [7]; 129 µM (active) in assay [9]; 156 µM (active) in assay [14]; 135 µM (active) in assay [15]; 34.4 µM (active) in [19].
Consider `Clc1ccc(Sc2cc(Cl)c(Cl)cc2Cl)cc1`, for which the compound was classed as inactive in [1], in assay [3], in [4], in assay [5], in assay [6] and in assay [7]. The compound was classed as inactive in assay [8], in [9], in assay [10], in assay [11], in assay [12] and in [13]. Moreover, the outcome in assay [14], in [15], in [16], in [17], in assay [18] and in assay [20] was inactive. The AC50 in assay [19] is 2.22 µM (active).
